Experiment [1] relates to Vero E6 infected with SARS-CoV-2. Briefly: morphology score (similarity to uninfected cells); higher = more like uninfected cells. To be noted: 24 h.
Experiment [2] shares this test system. Description: SARS-CoV-2 infection rate relative to infected DMSO; higher = more infection, active = 60 or less. As to conditions: 24 h.

Regarding `C[N+]1(C)[C@@H]2C[C@@H](OC(=O)C(O)(c3cccs3)c3cccs3)C[C@H]1[C@@H]1O[C@@H]12` [tiotropium] (10 µM), the morphology score in experiment [1] is 0.0776. Further, the SARS-CoV-2 infection rate in experiment [2] was 100% (inactive).

`OC[C@@H](O)[C@@H](O)CO` [erythritol] (10 µM) displayed a morphology score in experiment [1] of 0.135. Moreover, in experiment [2], the SARS-CoV-2 infection rate was 87.5% (inactive).

Turning to `O=Nc1c(O)[nH]c2c(Cl)c(Cl)ccc12` (10 µM), the morphology score in experiment [1] stood at 0.117. Further, in experiment [2], the SARS-CoV-2 infection rate was 93.5% (inactive).

In turn, `CCCCCCN(CCCCCC)C(=O)Cc1c(-c2ccc(Cl)cc2)[nH]c2ccc(Cl)cc12` (10 µM) yielded a morphology score in experiment [1] of -0.00824. In addition, the SARS-CoV-2 infection rate in experiment [2] was 103% (inactive).

For `CCN1CCN(c2ccc(C(C)(C)NC(=O)c3cc4[nH]c5ccccc5c(=O)c4cc3F)cn2)CC1` (10 µM), the morphology score in experiment [1] came out at 0.572. The SARS-CoV-2 infection rate in experiment [2] is 55% (active).

As for `O=C(O)COC(=O)Cc1ccccc1Nc1c(Cl)cccc1Cl` [aceclofenac] (10 µM), in experiment [1], the morphology score was -0.0479. In addition, in experiment [2], the SARS-CoV-2 infection rate is 110% (inactive).

The compound `c1ccc2c(c1)Sc1ccccc1N2C[C@H]1CN2CCC1CC2` [levomequitazine] (10 µM) gave a morphology score in experiment [1] of 0.0894. In addition, in experiment [2], the SARS-CoV-2 infection rate is 86% (inactive).

The compound `O=C(CCCN1CCC2(CC1)C(=O)NCN2c1ccccc1)c1ccc(F)cc1` [spiperone] (10 µM) showed a morphology score in experiment [1] of 0.763. The SARS-CoV-2 infection rate in experiment [2] was 22% (active).

In experiment [1], `NS(=O)(=O)C#Cc1ccccc1` [pifithrin-mu] (0.833333 µM) returned a morphology score of 0.168. In addition, the SARS-CoV-2 infection rate in experiment [2] was 92% (inactive).

Compound `CCC(=O)NCC[C@@H]1CCc2ccc3c(c21)CCO3` [ramelteon] (10 µM) yielded a morphology score in experiment [1] of 0.00565. Further, the SARS-CoV-2 infection rate in experiment [2] is 114% (inactive).

`CC(C)c1ccc(C(=O)N=C(N)N)cc1S(C)(=O)=O` [cariporide] (10 µM): the morphology score in experiment [1] is 0.169. Also, in experiment [2], the SARS-CoV-2 infection rate is 101% (inactive).

`COc1c(C)c2c(c(O)c1C/C=C(\C)CCC(=O)OCCN1CCOCC1)C(=O)OC2` [mycophenolate-mofetil] (10 µM) had a morphology score in experiment [1] of -0.124. In addition, the SARS-CoV-2 infection rate in experiment [2] was 108% (inactive).

Consider `CC(C)=CCC/C(C)=C/CNCCNC1C2CC3CC(C2)CC1C3` (configuration not stated) (10 µM), for which the morphology score in experiment [1] came to 0.122. For the same compound, the SARS-CoV-2 infection rate in experiment [2] is 94.5% (inactive).

`COc1ccc([C@@H]2CC(=O)c3c(O)cc(O[C@@H]4O[C@H](CO[C@@H]5O[C@@H](C)[C@H](O)[C@@H](O)[C@H]5O)[C@@H](O)[C@H](O)[C@H]4O)cc3O2)cc1O` [hesperidin] (10 µM) showed a morphology score in experiment [1] of -0.132. In addition, the SARS-CoV-2 infection rate in experiment [2] is 108% (inactive).

`OCC(CO)N[C@H]1C[C@](O)(CO)[C@@H](O)[C@H](O)[C@H]1O` [voglibose] (10 µM): in experiment [1], the morphology score is -0.105. In addition, in experiment [2], the SARS-CoV-2 infection rate was 106% (inactive).

`C=C(C)[C@@H]1CC[C@]2(C(=O)O)CC[C@]3(C)[C@H](CC[C@@H]4[C@@]5(C)CC[C@H](O)C(C)(C)[C@@H]5CC[C@]43C)[C@@H]12` [betulinic-acid] (10 µM) gave a morphology score in experiment [1] of 0.0296. In addition, the SARS-CoV-2 infection rate in experiment [2] is 108% (inactive).

Regarding `COc1cc(C#N)ccc1S(=O)(=O)Nc1ccc2c(c1)cc(C)c(=O)n2C` (10 µM), in experiment [1], the morphology score was determined as 0.0143. Moreover, the SARS-CoV-2 infection rate in experiment [2] is 102% (inactive).

`COc1cc(-n2cnc3cc(-c4ccc(Cl)cc4)sc3c2=O)ccc1OCCN1CCCC1` (10 µM) displayed a morphology score in experiment [1] of 0.52. Also, in experiment [2], the SARS-CoV-2 infection rate is 53% (active).

Regarding `Cc1ccc(NC(=O)CCCCCC(=O)Nc2ccccc2N)cc1` (0.833333 µM), the morphology score in experiment [1] was -0.0538. In experiment [2], the SARS-CoV-2 infection rate is 103% (inactive).

`CCCNCC(O)COc1ccccc1C(=O)CCc1ccccc1` (configuration not stated) [propafenone] (0.833333 µM) gave a morphology score in experiment [1] of -0.109. Further, the SARS-CoV-2 infection rate in experiment [2] is 110% (inactive).

With `CCCNC(=O)Nc1ccc(Oc2ncnc3cc(OC)c(OC)cc23)cc1Cl` (10 µM), the morphology score in experiment [1] is -0.0266. In experiment [2], the SARS-CoV-2 infection rate is 108% (inactive).

For `Oc1ccnc2cc(Cl)ccc12` [chloroxoquinoline] (10 µM), the morphology score in experiment [1] was 0.159. Besides, the SARS-CoV-2 infection rate in experiment [2] is 99.5% (inactive).

For `CCC1=C[C@@H]2CN(C1)Cc1c([nH]c3ccccc13)[C@@](C(=O)OC)(c1cc3c(cc1OC)N(C)[C@H]1[C@@](O)(C(=O)OC)[C@H](OC(C)=O)[C@]4(CC)C=CCN5CC[C@]31[C@@H]54)C2` [vinorelbine] (10 µM), in experiment [1], the morphology score was -0.193. In experiment [2], the SARS-CoV-2 infection rate was 115% (inactive).

`CCN(CC)CCNC(=O)c1ccccc1I` (10 µM) showed a morphology score in experiment [1] of 0.221. Besides, the SARS-CoV-2 infection rate in experiment [2] is 91% (inactive).

In turn, `Oc1cc2c(cc1O)[C@H](Cc1cccc3ccccc13)NCC2` (10 µM) yielded a morphology score in experiment [1] of -0.102. In experiment [2], the SARS-CoV-2 infection rate was 119% (inactive).

Consider `C[C@]12CC[C@H]3[C@@H](CC[C@@]45O[C@@H]4C(O)=C(C#N)C[C@]35C)[C@@H]1CC[C@@H]2O` [trilostane] (10 µM), for which the morphology score in experiment [1] was -0.0579. Moreover, in experiment [2], the SARS-CoV-2 infection rate is 104% (inactive).

In turn, `CCn1ccnc1CC1COc2ccccc2O1` (configuration not stated) [imiloxan] (10 µM) showed a morphology score in experiment [1] of -0.00924. Moreover, the SARS-CoV-2 infection rate in experiment [2] was 99% (inactive).

For `CCO[C@@H](Cc1ccc(OCCc2ccc(OS(C)(=O)=O)cc2)cc1)C(=O)O` [tesaglitazar] (10 µM), the morphology score in experiment [1] was 0.194. The SARS-CoV-2 infection rate in experiment [2] was 110% (inactive).

`CCOC(CN1CCN(CC(C)C(=O)c2ccccc2)CC1)c1ccccc1` (configuration not stated) [eprazinone] (10 µM) displayed a morphology score in experiment [1] of 0.35. Also, the SARS-CoV-2 infection rate in experiment [2] was 96% (inactive).

In experiment [1], `CC(=O)N(CC(O)CO)c1c(I)c(C(=O)NCCO)c(I)c(C(=O)NCC(O)CO)c1I` (configuration not stated) [ioxilan] (10 µM) registered a morphology score of 0.00249. In addition, in experiment [2], the SARS-CoV-2 infection rate is 114% (inactive).

In experiment [1], `Cc1cccc(C(C)c2c[nH]cn2)c1C` (configuration not stated) [medetomidine] (10 µM) came in with a morphology score of -0.0614. In addition, in experiment [2], the SARS-CoV-2 infection rate was 102% (inactive).

The values are drawn from the supplement of paper PMC13380429.
